Assay outcomes (PubChem)
Only some compounds are listed: those with a hit (about 14% of all), similar ones and a draw of the others.
USP8 inh – human USP8 deubiquitinase inhibition; 4.2% of 47,000 active; inhibition, % at 20 µM; P40818; AID 1645853; purified USP8, Ub-rhodamine cleavage fluorescence, 30 min
USP28 block – blocks human USP28 ubiquitin-rhodamine cleavage; Q96RU2; purified USP28, Ub-rhodamine cleavage fluorescence, 30 min; inhibition, % at 25 µM; 3% of 47,000 active; AID 1645857
USP30 inh – blocks human USP30 ubiquitin-rhodamine cleavage; Q70CQ3; inhibition, % at 25 µM; 5.3% of 47,000 active; purified USP30, Ub-rhodamine cleavage fluorescence
Target sequence (Q70CQ3 whole entry, looked up): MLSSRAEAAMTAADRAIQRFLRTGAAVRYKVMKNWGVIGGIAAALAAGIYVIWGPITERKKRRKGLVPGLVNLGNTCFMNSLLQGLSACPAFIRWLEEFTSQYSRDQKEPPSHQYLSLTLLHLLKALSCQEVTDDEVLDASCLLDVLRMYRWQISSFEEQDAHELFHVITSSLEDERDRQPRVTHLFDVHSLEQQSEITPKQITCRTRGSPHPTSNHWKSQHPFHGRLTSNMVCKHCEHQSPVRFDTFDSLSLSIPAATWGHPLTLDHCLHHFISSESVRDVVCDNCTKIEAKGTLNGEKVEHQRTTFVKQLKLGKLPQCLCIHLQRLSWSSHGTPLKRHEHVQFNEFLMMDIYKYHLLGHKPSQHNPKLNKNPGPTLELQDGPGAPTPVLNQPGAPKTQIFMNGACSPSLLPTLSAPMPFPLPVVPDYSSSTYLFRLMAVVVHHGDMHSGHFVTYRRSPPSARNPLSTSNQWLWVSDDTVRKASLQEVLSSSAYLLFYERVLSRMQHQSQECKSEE
USP17 block – blocks human USP17 ubiquitin-rhodamine cleavage | A8MUK1 | purified USP17, Ub-rhodamine cleavage fluorescence, 3 h | 6.5% of 47,000 active | inhibition, % at 50 µM | AID 1645855
* hit, by the source's call; . = no result shown. Cut-off read from the data, not from the text of the source: active = inhibition above about 30%; inactive = the rest.

SMILES | USP8 inh | USP28 block | USP30 inh | USP17 block
O=C(COc1ccccc1)Nc1nc(-c2ccc(Br)o2)ns1 | 2 | -14 | -86 | -11
COc1ccc(CC(NC(C)=O)C(=O)NC2CCN(c3nc(OC)nc(OC)n3)CC2)cc1 (stereo not given) | 7 | 18 | 32* | 17
COc1ccc(CCNC(=O)c2ccc(Cn3c(=O)c4ccccc4n(CC(=O)Nc4cc(C)[nH]n4)c3=O)cc2)cc1OC | 1 | 9 | 65* | 66*
O=C(c1ccccc1)c1c[nH]c2cc3c(cc2c1=O)OCO3 | 50* | -40 | -127 | -37
CCOc1ccc(-n2ccnc(SCC(=O)Nc3ccccc3F)c2=O)cc1 | 57* | 13 | 32* | 28
COc1cc(OC)cc(C(=O)N2CCC(C(=O)Nc3ccc4c(c3)OCCO4)CC2)c1 | 0 | 49* | -26 | -13
Cc1nc(-c2ccc(C(=O)Nc3cccc(F)c3)cc2)cs1 | 26 | 14 | -20 | 12
Clc1cccc(-c2cn[nH]c2C2CCCN2)c1 (stereo not given) | 3 | 15 | 34* | 4
O=S(=O)(Nc1cccn2cnnc12)c1ccccc1C(F)(F)F | -16 | . | . | -13
CCOc1ccc(-c2csc3ncn(CC(=O)NCc4ccccc4)c(=O)c23)cc1 | -9 | -6 | -86 | 37*
CC(C)(C)OC(=O)NCc1ccc(C(=O)Nc2ccc(Cl)cn2)cc1 | 13 | 18 | 34* | 23
O=c1ccc(-c2nnc3c4ccccc4c(Cc4ccccc4)nn23)n[nH]1 | 59* | 10 | 0 | 3
COc1ccc([N+](=O)[O-])cc1NC(=O)COC(=O)c1ccc2[nH]c3c(c2c1)CCCC3 | 60* | 63* | 60* | 71*
COc1ccc(NS(=O)(=O)c2ccc(Cl)c(NC(=O)CCOc3cc(C)ccc3C)c2)cc1 | -138 | 12 | 16 | -11
COc1ccc(C(=O)CCN2CCOCC2)cc1[N+](=O)[O-] | 1 | 2 | 28 | -2
COc1ccc(S(=O)(=O)c2nnn3c2nc(Nc2ccccc2)c2ccccc23)cc1 | -2 | -52 | -13 | -2
O=C(COC(=O)c1ccc(NS(=O)(=O)c2ccc3c(c2)OCCO3)cc1)NCc1ccc(Cl)cc1 | 1 | 75* | 50* | 18
COC(=O)CN1CC2(CCN(Cc3ccccc3)CC2)COc2ccccc2S1(=O)=O | -59 | 0 | -9 | -17
O=C(NCc1ccc2c(c1)OCO2)c1ccc(-c2ccc(N3CCCC3)nn2)cc1 | 16 | 15 | 0 | 3
O=C(c1cc(C2CC2)on1)N1CCc2ccccc2C1 | -4 | 0 | -33 | -5
Cc1cc(Cl)ccc1NC(=O)c1cc(-c2ccncc2)n[nH]1 | 21 | 72* | 90* | 65*
O=C(NCc1ccccc1)c1ccc(-c2ccc(N3CCCC3)nn2)cc1 | -2 | -2 | -29 | 66*
CC(C)CCNC(=O)c1ccc(C(C)(C)C)cc1 | -18 | -12 | -3 | 1
Cc1cc(/C=C2/C(=N)N3C=CSC3=NC2=O)c(C)n1-c1ccc(F)c(Cl)c1 | -52 | -64 | -289 | -78
COc1ccc(C2NC3=NCN(C(C)C)CN3c3nc4ccccc4n32)cc1 (stereo not given) | 23 | 12 | 33* | 12
SMILES | USP8 inh | USP28 block | USP30 inh | USP17 block
N#C/C(=C\c1ccc(C(F)(F)F)cc1)c1c[nH]c2ccccc12 | 4 | 0 | -25 | 32*
Cc1cn2c(=O)cc(COC(=O)c3ccc(NC(=O)c4ccccc4F)cc3)nc2s1 | -14 | -35 | -116 | -38
CCn1c(=O)c(CCC(=O)NCc2ccc(OC)cc2)c(C)c2c(C)nn(-c3ccccc3C)c21 | 2 | 56* | 77* | 70*
O=C(NCc1ccco1)C1CCN(S(=O)(=O)c2cccc3cnccc23)CC1 | 7 | 1 | -130 | 34*
CN1C(=O)c2cc(NC(=O)c3ccccc3)ccc2Oc2ccccc21 | 6 | 41* | 7 | 13
N=C1/C(=C/c2cn(Cc3ccccc3F)c3ccccc23)C(=O)N=C2SC(C(F)(F)F)=NN12 | 48* | -85 | -395 | -57
O=C(c1cc(C2CC2)on1)N1CCCC1c1ccccc1Cl (stereo not given) | 0 | -3 | -2 | -2
O=C(CCc1nnc2ccc(N3CCCCC3)nn12)NCCN1CCOCC1 | 41* | -2 | 13 | 10
O=C(Nc1cc(S(=O)(=O)N2CCOCC2)ccc1Cl)c1cc2c(s1)CCCC2 | 0 | 0 | -1 | 4
Cc1ccc(S(=O)(=O)Nc2ccc(O)c(S(=O)(=O)c3ccc(C)cc3)c2)cc1 | 33* | 25 | 20 | 10
CC(=O)N1CCN(c2nc(-c3ccncc3)nc3c2CCC3)CC1 | 18 | 9 | 27 | 10
O=C(Nc1cc(-c2ccccn2)no1)c1cccc(F)c1 | 0 | 7 | 4 | 4
O=C(NCc1ccccc1)C1CCN(c2cncnc2N2CCOCC2)CC1 | 16 | 12 | 29 | 7
CCC1OC(O)(C(C)C(O)C(C)C2OC(=O)/C(C)=C/C(C)=CC(C)C(O)C(C)C/C(C)=C/C=C/C2OC)CC(OC(=O)/C=C/C(=O)NC2=C(O)CCC2=O)C1C (stereo not given) | 17 | 34* | 12 | 74*
Cc1ccc(OCc2nc(CC(=O)Nc3cccc(F)c3)cs2)cc1 | -3 | -8 | -33 | -8
CCc1ccc(C2CN3C(=O)N(c4ccc(OC)cc4)C(=O)[C@]3(C)c3[nH]c4ccccc4c32)cc1 (stereo not given in full) | 19 | 10 | 13 | 8
COc1cccc(N2Cc3ccccc3OCC2=O)c1 | 6 | 3 | 8 | 3
Cc1cc(Nc2cc(F)ccc2F)n2nc(-c3ccco3)nc2n1 | 2 | 5 | -78 | -4
COC(=O)Cc1c[nH]c2ccccc12 | -2 | -2 | 0 | -19
Cc1sc(NC(=O)c2ccc(S(=O)(=O)N(C)C)cc2)c(C(N)=O)c1C | -5 | -11 | 4 | .
CCN1CC2(CC1=O)CN(C(=O)NCC(C)C)CCN(C(=O)NC(C)C)C2 (stereo not given) | -17 | 0 | -9 | -3
COc1ccccc1NC(=O)c1cc(S(=O)(=O)N2CCCC2)ccc1Cl | -2 | 2 | -7 | 0
COCCCn1c(C(=O)NC2CCS(=O)(=O)C2)cc2c(=O)n3cccc(C)c3nc21 (stereo not given) | 4 | 0 | -12 | -3
Cc1cc(C(=O)Nc2cnc(-c3cccc(Cl)c3)nc2)no1 | 9 | -9 | -29 | -16
COc1ccc(C(=O)Nc2cc(S(=O)(=O)Nc3ccc(Cl)cc3)ccc2C)cc1 | -14 | 8 | -11 | -4
Cc1cc2nc(N3CCN(C(=O)c4ccccc4)CC3)c3ccccc3n2n1 | 1 | 4 | 34* | 16
CN(C)c1nc2c(cc1C(=O)N1CCCC1)CCN(c1ncc(F)cn1)CC2 | -14 | 2 | -3 | -7
COc1ccc(-c2cc(C(C)=O)c(C)n2CCC(=O)NCc2cccc(OC)c2)cc1 | -4 | 10 | 15 | 3
CNC(C(=O)NC(CO)Cc1c[nH]c2ccccc12)C(C)C (stereo not given) | 0 | 2 | 24 | 12
O=C(Nc1ccccc1Cl)c1cc(-c2ccncc2)n[nH]1 | -11 | 79* | 92* | 74*
